Test results reported in PubChem BioAssay (NCATS).
The source made the active and inactive calls. Calls come from the whole dose curve; as a rule, active = well fitted activation curve with a large enough effect; inconclusive = small, poorly fitted or top-dose-only effect; inactive = flat fitted curve, though single readings scatter.

assay: Confirmation and Secondary Assay for Modulators of Hemoglobin Beta Chain Splicing at IVS2 705 locus (AID 930); conditions: HeLa EGFP-705 splicing reporter, GFP fluorescence, 48 h; series mostly up to 46.1 µM;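 note: HeLa cells stably expressing the EGFP-705 splicing reporter; GFP fluorescence per well restored by corrected splicing of the IVS2-705 intron in EGFP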
Method in brief: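 HeLa EGFP-705 reporter; 500 cells/well, o/n 37C 5% CO2; cpd 2 d; 488 ex/500-520 em laser scan; total peak GFP intensity/well. Ref: 500 nM […] antisense PNA.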

| Compound | outcome |
| --- | --- |
| CC1=C(/C=C/C(C)=C/C=C/C(C)=C\C(=O)O)C(C)(C)CCC1 | inactive |
| NC(N)=NC(N)=Nc1ccccc1 | inactive |
| CC(C)NC[C@H](O)COc1ccc(CC(N)=O)cc1 | inactive |
| O=[N+]([O-])c1cccc2c(Br)[nH]nc12 | inactive |
| O=C(O)c1ccccc1Nc1ccccc1 | inactive |
| Cn1c(=O)c2[nH]c(C3CCCC3)nc2n(C)c1=O | inactive |
| O=C(O)/C=C/c1ccc(O)c(O)c1 | inactive |
| O=C(O)c1cc2cc(F)ccc2[nH]1 | inactive |
| CN1C2CCC1CC(OC(c1ccccc1)c1ccccc1)C2 (stereo not given) | inactive |
| CC(C)Cn1c(=O)n(C)c(=O)c2[nH]cnc21 | inactive |
| NCCCCN | inactive |
| NC(=O)CC[C@H](N)C(=O)O | inactive |
| N=C(N)SCCN | inactive |
| NC1CONC1=O (stereo not given) | inactive |
| NCCCCN=C(N)N | inactive |
